Experimental data as given in PubChem BioAssay AID1403 (National Center for Advancing Translational Sciences (NCATS), 2008).
Results filed as inconclusive are left out. Calls of active or inactive are those of the source. Calls come from the whole dose curve; as a rule, active = well fitted curve in the direction sought with a large enough effect in the signal ratio; inconclusive = small, poorly fitted or top-dose-only effect, or a change in a side signal; inactive = no such curve, though single readings can be large or run the other way; the % refers to the signal ratio.

Biological target: Follicle-stimulating hormone receptor (Homo sapiens) (UniProt P23945)
Test: Counterscreen for Agonists of Thyroid Stimulating Hormone Receptor: HTRF Activity in a Follicle Stimulating Hormone Receptor Cell Line
Conditions: HEK293-FSHR cells, 30 min; series mostly up to 91.7 µM
From the text: NIH Chemical Genomics Center [NCGC] NIH Molecular Libraries Screening Centers Network [MLSCN] MLSCN Grant: 1 X01 MH080680-01 PI Name: Dr. Marvin Gershengorn, NIH NCGC Assay Overview: Confirmation of Thyroid Stimulating Hormone Receptor Agonists TSH is an alpha/beta heterodimeric glycoprotein hormone secreted from the anterior pituitary gland which belongs to the glycoprotein hormone family. The actions of TSH are mediated by a seven-transmembrane receptor, which upon TSH binding couples preferentially to the G-alpha (s) protein (Gs), resulting in activation of adenylate cyclase and increase in cyclic adenosine 3', 5' monophosphate (cAMP). The TSH receptor (THSR) is mainly expressed in thyroid follicular cells and regulates their growth and function. […] In order to confirm specificity of the compounds to the TSHR, a confirmatory assay was conducted on a similar family member, the Follicle Stimulating Hormone (FSH) receptor, transfected into a HEK 293 cell line, using an orthogonal detection technology to measure cAMP stimulation: antibody-based Homogeneous Time Resolved Fluorescence (HTRF).
NCGC Assay Protocol Summary: Homogeneous Time Resolved Fluorescence (HTRF) cAMP Assay. […] Plates were measured using the Envision plate reader (PerkinElmer, Boston, MA) with excitation at 330 nm and emissions of 615 nm and 660 nm. […]

| Structure (SMILES) | outcome |
| --- | --- |
| CCOC(=O)C1=C(N)Oc2c(c(=O)oc3ccccc23)C12C(=O)N(C)c1ccccc12 (configuration not stated) | inactive |
| C=CCN1C(=O)C2(C(C(=O)OC)=C(N)Oc3c2c(=O)oc2ccccc32)c2ccccc21 (configuration not stated) | inactive |
